Measured values taken from PubChem BioAssay (Tox21).
Inconclusive results are not listed. Entries that show only a call come without a potency. Calls of active or inactive are those of the source. Unless noted, calls come from the whole dose curve; as a rule, active = well fitted curve in the direction sought with a large enough effect in the repeat runs; inconclusive = weak or mixed curves; inactive = no such curve, though single readings can be large; an effect the other way counts as inactive or inconclusive.

What was measured:
[1] = qHTS assay for small molecule agonists of the p53 signaling pathway (AID 651631; calls by dose curve; note: nearly all actives have a fitted effect of over 15% in size; note: potency is the fitted concentration of half-maximal effect)
How it was run: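 HCT-116 cells carrying a stable p53 response element–beta-lactamase reporter were plated, rested 5 h at 37 °C, then exposed to compound in DMSO for 16 h at 37 °C; reporter activity was read as FRET substrate fluorescence after 2 h at room temperature.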

[2] = qHTS assay for small molecules that induce genotoxicity in human embryonic kidney cells expressing luciferase-tagged ATAD5 (AID 651632); note: nearly all actives have a fitted effect of over 15% in size
How it was run: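 HEK293T cells carrying a luciferase reporter tagged to ATAD5 were exposed to compound or DMSO vehicle for 16 hr at 37C, 5% CO2. Amplite was added, and after 30 min at room temperature luciferase activity was read as a marker of ATAD5 induction.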

[3] = qHTS assay for small molecule agonists of the p53 signaling pathway - cell viability (AID 651633; calls by dose curve; note: nearly all actives have a fitted effect of over 30% in size)
How it was run: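 Viability counter-read: CellTiter-Glo luminescence (30 min, room temperature) in the same p53RE-bla plates. These plates had been exposed to compounds for 16 h at 37 C.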

[4] = qHTS assay for small molecules that induce genotoxicity in human embryonic kidney cells expressing luciferase-tagged ATAD5 - cell viability (AID 651634; calls by dose curve; note: nearly all actives have a fitted effect of over 25% in size)
How it was run: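 HEK293T cells expressing luciferase-tagged ATAD5 were exposed to compound or DMSO for 15.5 hr at 37C, 5% CO2. Viability was then read as live-cell protease activity by CellTiter-Fluor fluorescence after 30 min at 37C.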

[5] = qHTS assay for small molecule disruptors of the mitochondrial membrane potential - cell viability (AID 720634; calls by dose curve;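 note: human HepG2 liver cancer cells; nearly all actives have a fitted effect of over 20% in size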)
How it was run: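 HepG2 cells seeded overnight at 37 C, then exposed to compound or DMSO for 1 hr at 37 C, 5% CO2. m-MPI dye added, then CellTiter-Glo for 30 min at room temperature; viability read as ATP luminescence.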

[6] = qHTS assay to test for compound auto fluorescence at 590 nm (red) in HepG2 cells (AID 720674)
How it was run: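 Red autofluorescence (Ex/Em 540/590 nm, Rose Bengal sodium equivalents) was measured in HepG2 cells, 2,000 per well in MEM plus 10% FBS, plated overnight at 37 C. Readings were taken 1 hr after adding 23 nL compound or DMSO, at 37 C and 5% CO2.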

[7] = qHTS assay to test for compound auto fluorescence at 535 nm (green) in HepG2 cells (AID 720675)
[8] = qHTS assay to test for compound auto fluorescence at 460 nm (blue) in HEK293 cells (AID 720678)
How it was run: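 Blue-channel (Ex/Em 405/460 nm) intensity measured in HEK293 cultures after overnight compound exposure at 37C; signal expressed relative to triamterene. Cells plated 2,000 per well in 10% dialyzed FBS medium and allowed 4-5 hr to attach.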

[9] = qHTS assay to test for compound auto fluorescence at 590 nm (red) in HEK293 cells (AID 720679)
How it was run: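 Red-channel autofluorescence (Ex/Em 540/590 nm; Rose Bengal sodium reference) was measured after overnight 37C, 5% CO2 exposure of attached HEK293 cells, 2,000 per well in medium with 10% dialyzed FBS.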

[10] = qHTS assay to test for compound auto fluorescence at 535 nm (green) in HEK293 cells (AID 720680)
[11] = qHTS assay to test for compound auto fluorescence at 460 nm (blue) in HEK293 cell free culture (AID 720681)
How it was run: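 Blue fluorescence (Ex 405/Em 460 nm, triamterene-equivalent) was read immediately after pin transfer of compound or DMSO into medium (DMEM, 10% FBS) without cells.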

[12] = qHTS assay to test for compound auto fluorescence at 535 nm (green) in HEK293 cell free culture (AID 720682)
How it was run: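 Read-out: 485/535 nm fluorescence intensity, calibrated against fluorescein. Medium only (DMEM + 10% FBS, no cells); test compound or DMSO vehicle added by pintool before plate reading.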

[13] = qHTS assay to test for compound auto fluorescence at 590 nm (red) in HEK293 cell free culture (AID 720683)
How it was run: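 Red-channel autofluorescence of compounds in culture medium (DMEM, 10% FBS), no cells, measured at 540/590 nm. Rose Bengal sodium is the reference fluorophore for equivalence.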

[14] = qHTS assay to test for compound auto fluorescence at 590 nm (red) in HepG2 cell free culture (AID 720684)
How it was run: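 Steps: dispense MEM/10% FBS medium, no cells; pin compound or DMSO vehicle; read red channel, Ex/Em 540/590 nm. Output given as Rose Bengal sodium equivalents.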

[15] = qHTS assay to test for compound auto fluorescence at 460 nm (blue) in HepG2 cell free culture (AID 720685)
How it was run: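 Compound (23 nL) or DMSO pinned into cell-free MEM with 10% FBS; blue fluorescence read at 405/460 nm excitation/emission, expressed as auto-fluorescence equivalency to triamterene.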

[16] = qHTS assay to test for compound auto fluorescence at 535 nm (green) in HepG2 cell free culture (AID 720686)
[17] = qHTS assay to test for compound auto fluorescence at 460 nm (blue) in HepG2 cells (AID 720687)
How it was run: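 Blue-channel autofluorescence (Ex/Em 405/460 nm, triamterene-equivalent) was measured after 1 hr compound exposure at 37 C, 5% CO2. Cells were HepG2, plated overnight at 37 C in MEM plus 10% FBS.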

[18] = target: Glucocorticoid receptor (Homo sapiens) (UniProt P04150); test: qHTS assay to identify small molecule agonists of the glucocorticoid receptor (GR) signaling pathway (AID 720691; active = well fitted activation curve with a large enough effect in the signal ratio in the repeat runs, not every such curve was filed as active; the % refers to the signal ratio); conditions: GR-bla HeLa, beta-lactamase reporter ratio, 18 h; activation: at 62.4 µM (top of the series)
Sequence of Glucocorticoid receptor (Homo sapiens) (P04150 whole entry, looked up): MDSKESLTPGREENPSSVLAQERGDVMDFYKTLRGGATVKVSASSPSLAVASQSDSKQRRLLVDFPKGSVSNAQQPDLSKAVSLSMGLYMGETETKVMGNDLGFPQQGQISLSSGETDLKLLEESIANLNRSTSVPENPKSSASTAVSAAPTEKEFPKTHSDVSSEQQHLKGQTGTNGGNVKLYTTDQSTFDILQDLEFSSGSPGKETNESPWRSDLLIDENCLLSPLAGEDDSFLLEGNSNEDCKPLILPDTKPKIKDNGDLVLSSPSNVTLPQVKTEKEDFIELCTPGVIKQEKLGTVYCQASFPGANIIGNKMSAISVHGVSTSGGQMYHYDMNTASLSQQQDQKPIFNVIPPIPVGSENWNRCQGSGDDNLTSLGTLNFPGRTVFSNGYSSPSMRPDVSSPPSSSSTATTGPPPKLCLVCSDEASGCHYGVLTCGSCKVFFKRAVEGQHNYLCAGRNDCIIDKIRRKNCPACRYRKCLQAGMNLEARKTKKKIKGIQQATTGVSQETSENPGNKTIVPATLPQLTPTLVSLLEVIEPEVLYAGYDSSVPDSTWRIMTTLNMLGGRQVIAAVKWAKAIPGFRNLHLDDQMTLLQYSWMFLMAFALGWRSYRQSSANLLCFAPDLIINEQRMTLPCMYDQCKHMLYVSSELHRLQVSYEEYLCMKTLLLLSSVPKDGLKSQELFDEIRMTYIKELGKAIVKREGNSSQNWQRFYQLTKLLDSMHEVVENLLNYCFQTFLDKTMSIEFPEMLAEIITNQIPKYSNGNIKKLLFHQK
How it was run: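 GR-bla HeLa cells (beta-lactamase reporter under glucocorticoid response element) were plated 4 h at 37 C/5% CO2, given compounds in DMSO, and incubated 18 h at 37 C. LiveBLAzer B/G FRET substrate was added for 2 h at room temperature, then fluorescence intensity read.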

[19] = target: Glucocorticoid receptor (Homo sapiens) (UniProt P04150); test: qHTS assay to identify small molecule antagonists of the glucocorticoid receptor (GR) signaling pathway (AID 720692; active = well fitted inhibition curve with a large enough effect in the signal ratio in the repeat runs, not every such curve was filed as active; the % refers to the signal ratio)
How it was run: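 GR-bla HeLa cells (beta-lactamase reporter under glucocorticoid response element) were pre-plated 4 h at 37 C, treated with compounds plus 5 nM dexamethasone (final) for 18 h, then read by LiveBLAzer B/G FRET fluorescence after 2 h.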

Compound | Potency [1] | Potency [2] | Potency [3] | Potency [4] | Potency [5] | Potency [6] | Potency [7] | Potency [8] | Potency [9] | Potency [10] | Potency [11] | Potency [12] | Potency [13] | Potency [14] | outcome [15] | Potency [16] | outcome [17] | Potency [18] | Potency [19]
CN(CC(=O)N1CCOCC1)Cc1c(Cl)cccc1NC(=O)c1ccccc1 | inactive | inactive | inactive | inactive | inactive | inactive | inactive | inactive | inactive | inactive | inactive | inactive | inactive | inactive | inactive | inactive | inactive | inactive | inactive
O=C1NC(=O)[C@H]2[C@@H]1[C@@H]1C=C[C@H]2C1 | inactive | inactive | inactive | inactive | inactive | inactive | inactive | inactive | inactive | inactive | inactive | inactive | inactive | inactive | inactive | inactive | inactive | inactive | inactive
CC(=O)O[C@H]1C[C@@]2(C)[C@@H](C[C@@H](O)[C@H]3[C@@]4(C)CC[C@@H](O)[C@@H](C)[C@@H]4CC[C@@]32C)/C1=C(\CCC=C(C)C)C(=O)O | inactive | inactive | inactive | inactive | inactive | inactive | inactive | inactive | inactive | inactive | inactive | inactive | inactive | inactive | inactive | inactive | inactive | inactive | inactive
O=C1c2ccccc2C(=O)C1c1ccc(Cl)cc1 | inactive | inactive | inactive | inactive | inactive | inactive | inactive | inactive | inactive | inactive | inactive | inactive | – | inactive | inactive | inactive | inactive | – | –
CC[C@H]1NC(=O)[C@@H](NC(=O)c2ncccc2O)[C@@H](C)OC(=O)[C@H](c2ccccc2)NC(=O)[C@@H]2CC(=O)CCN2C(=O)[C@H](Cc2ccccc2)N(C)C(=O)[C@@H]2CCCN2C1=O | inactive | inactive | inactive | inactive | inactive | inactive | inactive | inactive | inactive | – | – | inactive | inactive | inactive | inactive | inactive | inactive | inactive | –
CCC(Cc1c(I)cc(I)c(O)c1I)C(=O)O (configuration not stated) | inactive | inactive | inactive | inactive | inactive | inactive | inactive | inactive | inactive | inactive | inactive | inactive | inactive | inactive | – | inactive | inactive | inactive | –
C=CCSSSCC=C | 9.44 µM (active) | inactive | inactive | inactive | inactive | inactive | inactive | inactive | inactive | inactive | inactive | inactive | inactive | inactive | inactive | inactive | inactive | inactive | inactive
CCOC(=O)C1=C[C@@H](OC(CC)CC)[C@H](NC(C)=O)[C@@H](N)C1 | inactive | inactive | inactive | inactive | inactive | inactive | inactive | inactive | inactive | inactive | inactive | inactive | inactive | inactive | inactive | inactive | inactive | inactive | inactive
Nc1nc2c(c(=O)[nH]1)N(C=O)C(CNc1ccc(C(=O)N[C@@H](CCC(=O)O)C(=O)O)cc1)CN2 (some centres not stated) | inactive | inactive | inactive | inactive | inactive | inactive | inactive | inactive | inactive | inactive | inactive | inactive | inactive | inactive | inactive | inactive | inactive | – | inactive
NCCCC[C@H](N)C(=O)O | inactive | inactive | inactive | inactive | inactive | inactive | inactive | inactive | inactive | inactive | inactive | inactive | inactive | inactive | inactive | inactive | inactive | inactive | inactive
CC(C)Cc1ccc([C@@H](C)C(=O)NS(C)(=O)=O)cc1 | inactive | inactive | inactive | inactive | inactive | inactive | – | inactive | inactive | inactive | inactive | inactive | inactive | inactive | inactive | inactive | inactive | – | –
CCC(c1ccccc1)c1noc(CCN(CC)CC)n1 (configuration not stated) | inactive | inactive | inactive | inactive | inactive | inactive | inactive | inactive | inactive | inactive | inactive | inactive | – | inactive | inactive | inactive | inactive | inactive | inactive
COC1=C(C(=O)O)N2C(=O)[C@@H](NC(=O)[C@H](N)C3=CCC=CC3)[C@H]2SC1 | inactive | inactive | inactive | inactive | inactive | inactive | inactive | inactive | inactive | – | inactive | inactive | inactive | inactive | inactive | inactive | inactive | – | inactive
